Experimental data reported in PubChem BioAssay AID2125 (NMMLSC, 2009).
A number with no mark means an inactive call.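 The calls were made as follows: active = combined score above 50, rising as EC50 falls below 10 µM and growth at top dose drops; inactive = the rest.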 Peptide text beside a SMILES is read from it. * marks the point of attachment. Cbz = O=C(OCc1ccccc1)*

System: YE3961
Assay: growth inhibition of S. cerevisiae strain panel, profiling panel, 26S proteasome disassembly project, secondary panel, OD600 (AID 2125)
Details: growth OD600, 6-8 h, at 100 µM, active compounds read low

SMILES | percent response (growth)
CC(C)C[C@@H](C=O)NC(=O)[C@H](CC(C)C)NC(=O)[C@H](CC(C)C)NC(=O)OCc1ccccc1 (Cbz-Leu-Leu-Leu-aldehyde) | 59%
CC(=O)N1C(=O)C(=C2C=C(C)OC(C)=C2)c2ccccc21 | 78.5%
